# Screens as filed in PubChem.
# MCF10A rerep: A quantitative high throughput screen for small molecules that induce DNA re-replication in MCF 10a normal breast cells; MCF 10A DNA re-replication, Hoechst nuclear intensity, 48 h; Potency, µM (titrated, usually from 46.1 µM), inactives show top-dose activity, positive = re-replication, most hits filed as activators; actives 2.9% (n = 350,000); AID 624296, 2012; also: potency is read from the fitted curve at half-maximal effect; % of control where 0% means no effect; nearly all actives have a fitted effect of over 50% in size
# VP16 counter: VP16 counterscreen qHTS for inhibitors of ROR gamma transcriptional activity; actives 3.5% (n = 310,000); Drosophila S2 Gal4-VP16 UAS-luciferase, luminescence, 20 h; Potency, µM (series often up to 53.6 µM), for the others: at the highest dose activity, negative = inhibition, hits mostly inhibitors;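 also: Gal4-VP16 expression switched on by copper sulfate through the metallothionein promoter; potency is read from the fitted curve at half-maximal effect; % is scaled to controls: 0 for no effect and ±100 for the full control effect; nearly all actives have a fitted effect of over 50% in size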
# RORg inh: qHTS for inhibitors of ROR gamma transcriptional activity; Nuclear receptor ROR-gamma (Mus musculus), P51450; Drosophila S2 Gal4-RORgamma UAS-luciferase reporter, 20 h; Potency, µM (top dose mostly 53.6 µM), inactives show at the highest dose activity change, negative = inhibition, usual class: inhibitors; actives 5.4% (n = 310,000); AID 2551, 2010; also: potency is read from the fitted curve at half-maximal effect; % is scaled to controls: 0 for no effect and ±100 for the full control effect; nearly all actives have a fitted effect of over 60% in size
# Target sequence (P51450 whole entry, looked up, the tested form may be a part): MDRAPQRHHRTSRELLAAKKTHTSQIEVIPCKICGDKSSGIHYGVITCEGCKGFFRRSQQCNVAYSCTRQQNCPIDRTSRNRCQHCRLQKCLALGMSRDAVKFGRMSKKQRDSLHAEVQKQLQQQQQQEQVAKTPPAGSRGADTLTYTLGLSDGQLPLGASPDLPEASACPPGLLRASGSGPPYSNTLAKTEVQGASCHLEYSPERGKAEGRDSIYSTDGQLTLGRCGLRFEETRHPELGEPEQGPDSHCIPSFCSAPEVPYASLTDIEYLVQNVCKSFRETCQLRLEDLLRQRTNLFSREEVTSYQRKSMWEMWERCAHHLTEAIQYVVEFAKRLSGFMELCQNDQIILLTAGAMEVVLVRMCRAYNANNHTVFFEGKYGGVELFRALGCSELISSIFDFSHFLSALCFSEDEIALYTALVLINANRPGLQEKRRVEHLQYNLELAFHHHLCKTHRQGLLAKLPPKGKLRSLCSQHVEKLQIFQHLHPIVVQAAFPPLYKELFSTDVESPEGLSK
#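 Read-out: Photinus luciferase luminescence; inhibitors lower reporter signal. Insect Schneider cells with Gal4-ROR gamma fusion under metallothionein promoter, UAS reporter; 700 uM final copper sulfate induction, 20 hr, ambient temperature.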
# IL1B secr inh: qHTS for Inhibitors of Inflammasome Signaling: IL-1-beta AlphaLISA Primary Screen; actives 4.7% (n = 360,000); activity change, % at 57.5 µM; AID 743279, 2014; THP-1 LPS/ATP IL-1B secretion, AlphaLISA, 16 h; stronger effect = lower value; in the data active = activity change below about -50%; inconclusive = mostly about -30% to -49%; also: % is scaled to controls: 0 for no effect and ±100 for the full control effect
#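 THP-1 cells pretreated 1 hr with compounds (up to 57.5 uM final), then stimulated with LPS (250 ng/mL final) plus ATP (1.25 mM final); secreted IL-1B measured by AlphaLISA after 16 hr, decreased signal indicating inhibition.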
# SW480 rerep: A quantitative high throughput screen for small molecules that induce DNA re-replication in SW480 colon adenocarcinoma cells | AID 624297, 2012 | actives 1.8% (n = 340,000) | SW480 DNA re-replication, Hoechst DNA content imaging, 48 h | Potency, µM (highest dose often 46.1 µM), for inactives: top-dose re-replication activation, actives largely listed as activators; also: potency is read from the fitted curve at half-maximal effect; % of control where 0% means no effect; nearly all actives have a fitted effect of over 55% in size
#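 First, 250 cells per well were seeded. Next, compound or vehicle (23 nL) was pinned in, plates sat 48 hr at 37 C. Finally Hoechst was added for 40 min before fluorescence scanning.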
# * marks the source's active call; other numbers are inactive results; i = inactive; u = inconclusive; x = no result shown; [ ] = another dose, or the depositor's remark. The list is not random: actives were taken first. Their share in the collection is about 11%. Unless noted, calls follow the shape of the dose curve; as a rule, active = well fitted curve in the direction sought with a large enough effect; inconclusive = small, poorly fitted or top-dose-only effect, or another doubt; inactive = no such curve, though single readings can be large; an effect the other way counts as inactive or inconclusive.
SMILES,MCF10A rerep,VP16 counter,RORg inh,IL1B secr inh,SW480 rerep
S=C(NCC1CCCO1)Nc1ccc(Cl)cc1 (configuration not stated),7%,u,10µM*,7,0%
Cc1ccccc1OCCC(=O)OCC(=O)NC1CCS(=O)(=O)C1 (configuration not stated),-4%,x,x,7,5%
O=C(/C=C/c1cc(Br)ccc1F)OCC(=O)N1CCCC1,-3%,x,x,-23,-6%
CN(C(=O)c1cccc(NC(=O)Cc2ccc(NC(=O)C3CCCN(C(=O)C4CC4)C3)cc2)c1)C1CCCC1 (configuration not stated),1%,x,x,u,3%
C/C=C/C(=O)Nc1nnc(C2CCCCC2)s1,3%,-5%,25%,-88*,-10%
CC[C@H](C)[C@@H](NC(=O)O[C@@H]1C(=O)c2ccc(OC)cc2O[C@H]1c1ccc2c(c1)OCO2)C(=O)OC,x,4%,31%,x,x
CC(=O)Nc1ccc(S(=O)(=O)N2CCN(C)CC2)cc1,0%,-1%,-30%,0,0%
COc1ccc(/C=C/C(=O)OCC(=O)c2ccc3c(c2)NC(=O)CO3)c(OC)c1,4%,-6%,25%,-52*,u
CCN1CCN(C(=S)Nc2sc(C)c(-c3ccccc3)c2C(=O)OC)CC1,u,-7%,u,i,u
O=C(CN(Cc1ccccc1)S(=O)(=O)c1ccc2c(c1)OCCO2)N/N=C/c1ccc(F)cc1,4%,-1%,19%,-56*,-4%
Cc1nnc(SCC(=O)N2c3ccccc3Sc3ccccc32)n1N,9.2µM*,-1%,u,4,23µM*
CCCCC(=O)N(C)c1c(C)nc2ccc(C(=O)N3CCN(S(=O)(=O)CC)CC3)cn12,x,x,x,27,x
CCn1cc(C(=O)O)c(=O)c2cnc(N3CCN(C(=S)NC(=O)c4ccc(Cl)cc4)CC3)nc21,0%,-1%,1µM*,u,1%
c1ccc(-n2ncc3c(NCCCN4CCOCC4)ncnc32)cc1,7%,u,u,0,-15%
O=C(CSc1ccccn1)Nc1nc2ccccc2s1,4%,17%,15%,-6,-7%
COc1cc(Cl)cc2c1Sc1ccccc1/C2=C/CCN(C)C,u,-6%,-21%,-60*,u
CCOc1cc(C(=S)N2CCOCC2)ccc1OC,13µM*,-1%,-10%,2,1%
S=C(c1ccc(N2CCCC2)cc1)N1CCCCC1,-6%,u,8.9µM*,-19,-18%
COc1ccc(-c2nn(-c3ccccc3)cc2C(=O)NC(=S)NNC(=O)c2ccncc2)cc1,u,-26%,6.3µM*,92,u
COc1ccccc1NC(=O)c1ccc(C(=O)Nc2ccccc2OC)nc1,2%,-2%,-10%,24,-3%
Cc1ccc(CN=C(Nc2ccccc2)NC2CCCCC2)cc1,15%,-6%,24%,-87*,4%
CC(C)c1ccc(/C=C2\SC(=S)N(CCC(=O)N3CCCCC3CCO)C2=O)cc1 (configuration not stated),3%,u,10µM*,-51*,-1%
CC1CCN(CCCC(=O)c2ccc(F)cc2)CC1,-3%,1%,25%,x,-4%
CCCN(C(=O)CCCSc1nc2ccccc2[nH]1)c1c(N)n(Cc2ccccc2)c(=O)[nH]c1=O,u,x,x,35,14%
Cc1ccc(C(=O)NC(=C(Cl)Cl)S(=O)(=O)c2ccccc2)cc1,21µM*,-11%,-10%,-95*,-4%
O=C(CN1C(=O)c2ccccc2S1(=O)=O)c1ccc(OC(F)F)cc1,1%,10µM*,13µM*,-8,2%
CCOC(=O)C1(CCOc2ccccc2)CCN(Cc2ccc(F)c(OC)c2)CC1,u,-22%,u,-88*,20%
COc1nn(-c2ccccc2)c(=O)c(Cl)c1Cl,3.7µM*,11µM*,u,-96*,2.9µM*
COC(=O)c1ccc(-c2csc(NC(=O)c3ccc(S(=O)(=O)N4CCc5ccccc5C4)cc3)n2)cc1,-2%,-24%,-3%,-1,u
